According to PubChem BioAssay (NCATS):
Records with an inconclusive call do not appear. The source made the active and inactive calls. Unless noted, calls follow the shape of the dose curve; as a rule, active = well fitted curve in the direction sought with a large enough effect; inconclusive = small, poorly fitted or top-dose-only effect, or another doubt; inactive = no such curve, though single readings can be large; an effect the other way counts as inactive or inconclusive.

How the values were obtained:
[1] = qHTS profiling for inhibitors of Plasmodium falciparum (3D7) proliferation (AID 743322; call rule not given here;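 also: infected erythrocytes exposed to compound for 72 h before lysis; 100% = DMSO vehicle wells and 0% = 0.29 µM artemisinin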); conditions: P. falciparum 3D7 proliferation; at 28.7 µM (top of the series)
How it was run: (§1)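 Parasite DNA was quantified by SYBR Green I fluorescence (ex 485, em 535 nm) after overnight lysis in saponin/Triton buffer at room temperature. Cultures at 0.3% parasitemia and 2.5% hematocrit were first exposed to compound for 72 h at 37 C; signals were normalised to artemisinin (0.29 uM) and vehicle wells.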

[2] = qHTS profiling for inhibitors of Plasmodium falciparum (DD2) proliferation (AID 743323; call rule not given here); conditions: lower = more inhibition; at 28.7 µM (top of the series)
How it was run: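 Parasite DNA quantified by SYBR Green fluorescence (ex 485, em 535 nm) after saponin/Triton lysis and overnight dark incubation. Cultures: 0.3% parasitemia, 2.5% hematocrit, 72 h, 37 C; data scaled between DMSO and 0.29 uM artemisinin.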

[3] = qHTS profiling of the MIPE4 collection as inhibitors of Plasmodium falciparum (3D7) proliferation (AID 743344; call rule not given here;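 also: scaled between DMSO vehicle wells and 0.29 µM artemisinin as full inhibition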); conditions: P. falciparum 3D7 in erythrocytes, SYBR Green DNA fluorescence, 72 h; at 28.5 µM (top of the series) unless noted
How it was run: as §1

[4] = qHTS profiling of the MIPE4 collection as inhibitors of Plasmodium falciparum (DD2) proliferation (AID 743345; call rule not given here); conditions: P. falciparum Dd2 in erythrocytes, SYBR Green DNA, 72 h; at 28.5 µM (top of the series) unless noted
How it was run: as §1

[5] = qHTS profiling of the MIPE4 collection as inhibitors of Plasmodium falciparum (DD2) proliferation (Rep 2) (AID 743346; call rule not given here); conditions: P. falciparum Dd2 in erythrocytes, SYBR Green DNA, 72 h; at 28.5 µM (top of the series) unless noted
How it was run: as §1

[6] = qHTS profiling of the MIPE4 collection as inhibitors of Plasmodium falciparum (HB3) proliferation (AID 743347; call rule not given here;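 also: plate controls were DMSO vehicle wells for no effect and artemisinin wells for full effect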); conditions: P. falciparum HB3 in erythrocytes, SYBR Green DNA, 72 h; at 28.5 µM (top of the series) unless noted
How it was run: as §1

[7] = High-throughput drug toxicity screening in the BPDCN cell line Gen2.2 (AID 1224824; call rule not given here;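 also: cells exposed to compounds for 48 h before reading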); conditions: Gen2.2 BPDCN cells; at 45.8 µM (top of the series) unless noted
How it was run: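 Gen2.2 cells, 500 per well in phenol red-free RPMI with 10% FBS, exposed to compounds 48 h at 37 C, 5% CO2; viability by CellTiter-Glo luminescence. Percent activity scaled to DMSO (100%) and 9.2 uM bortezomib final (0%).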

[8] = High-throughput drug toxicity screening in the BPDCN cell line Cal-1 (AID 1224825; call rule not given here); conditions: Cal-1 BPDCN cell viability, qHTS; at 45.8 µM (top of the series) unless noted
How it was run: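 CellTiter-Glo luminescence after 48 h compound exposure; percent activity scaled with DMSO as 100% and bortezomib (9.2 uM final) as 0%. Cal-1 cells seeded at 500/well in RPMI, 10% FBS, no phenol red.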

[9] = qHTS assay for measurement of the activity of small molecule inhibitors on Zika virus induced Caspase-3 activity in human iPSC derived neural progenitor cells (hNPCs) (AID 1224857); also: nearly all actives have a fitted effect of over 65% in size; also: potency is read from the fitted curve at half-maximal effect
How it was run: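 Percent inhibition of virus-induced caspase-3/7 luminescence (Caspase-Glo), scaled between uninfected cells and Zika-infected cells. hNPCs received compound 1 hr before ZIKV at 2 FFU/cell, with 6 hours infection at 37 C.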

[10] = qHTS assay for measurement of the activity of small molecule inhibitors on Zika virus induced Caspase-3 activity in human astrocytoma cells (AID 1224859);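 also: plate controls were ZIKV-infected untreated cells for no effect and uninfected cells for full effect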
How it was run: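 Luminescent caspase-3/7 read-out (30 min reagent, room temperature) in human SNB-19 cells infected 6 h with ZIKV (2 FFU/cell) after 1 h compound pre-incubation; Data were normalised to uninfected and infected wells.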

[11] = qHTS Screen of the MIPE 4.0 Collection Against Ewings Sarcoma (RDES) (AID 1259252); also: nearly all actives have a fitted effect of over 35% in size; also: potency is read from the fitted curve at half-maximal effect
How it was run: (§2)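 Log-phase cells in RPMI with 5% FBS attached for 4 h, then received compounds as a titration for 48 h at 37C, 5% CO2. Viability was read by CellTiter-Glo luminescence and normalized to DMSO and no-cell wells.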

[12] = qHTS Screen of the MIPE 4.0 Collection Against Ewings Sarcoma (TC71) (AID 1259253); also: nearly all actives have a fitted effect of over 40% in size; also: potency is read from the fitted curve at half-maximal effect
How it was run: as §2

[13] = qHTS Screen of the MIPE 4.0 Collection Against Ewings Sarcoma (EW8) (AID 1259255); also: nearly all actives have a fitted effect of over 35% in size; also: potency is read from the fitted curve at half-maximal effect;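 as to viability: 100% = DMSO-treated cells and 0% = medium-only wells without cells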
How it was run: as §2

[14] = qHTS Screen of the MIPE 4.0 Collection Against Ewings Sarcoma (TC32) (AID 1259256); also: nearly all actives have a fitted effect of over 45% in size; also: potency is read from the fitted curve at half-maximal effect
How it was run: as §2

[15] = Identifying Small Molecule Inhibitors of Pancreatic Cancer Stem Cells (SN12C, Adherent) (AID 1259358);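 also: cell survival measured after 48 h of compound exposure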; also: potency is read from the fitted curve at half-maximal effect
How it was run: (§3)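 Spheroids grown 14 days in stem cell media on hydrogel-coated nonadherent plates; 2D lines seeded directly. Compounds added after 4 h attachment, 48 h at 37C, 5% CO2; CellTiter-Glo luminescence normalized to DMSO (no inhibition) and no-cell wells (full inhibition).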

[16] = qHTS profiling for inhibitors of Plasmodium falciparum (HB3) proliferation (AID 743324); conditions: Plasmodium falciparum HB3 blood-stage proliferation; at 28.7 µM (top of the series);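 also: 100% = DMSO vehicle wells and 0% = artemisinin-treated control wells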
How it was run: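 SYBR Green fluorescence (485 ex/535 em) of lysed cultures, incubated overnight at room temperature in the dark, quantifies parasite DNA. Infected erythrocytes at 0.3% parasitemia and 2.5% hematocrit were exposed 72 h; values normalized to DMSO and 0.29 uM artemisinin controls.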

[17] = Identifying Small Molecule Inhibitors of Pancreatic Cancer Stem Cells (A2780, Spheroid) (AID 1259357); conditions: Potency: A2780 spheroid viability; also: potency is read from the fitted curve at half-maximal effect;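 also: spheroids pre-formed over 14 days in stem cell medium on hydrogel; compound exposure lasted 48 h before the ATP luminescence read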
How it was run: as §3

SMILES | remaining parasite growth % (stronger effect = lower value) [1] | activity, percent of control [2] | parasite growth, % of DMSO control [3] | parasite growth remaining, % of DMSO control (lower = more inhibition) [4] | parasite growth, % of control (lower = inhibition) [5] | growth, % of control [6] | cell viability, % of control (lower = more cytotoxic) [7] | viability (% of control) [8] | Potency [9] | Potency [10] | Potency [11] | Potency [12] | Potency [13] | Potency [14] | Potency [15] | remaining proliferation (% of control), lower = more inhibition [16] | Potency [17]
COc1ccc2c(c1)CC[C@@H](CN(C)CC(=O)O)[C@H]2c1ccccc1 | 101% | 98.6% | 31.6% | 35.4% | 28.4% | 24.2% | 39.9% | 21.4% | inactive | inactive | 2.35 µM (active) | 3.72 µM (active) | 2.35 µM (active) | 2.35 µM (active) | inactive |  | 
CC(C)=CCCC(C)=CCCC(C)=CCSc1ccccc1C(=O)O | 101% | 118% | 22.6% | 25.3% |  | 15.5% | 9.26% | 19% | inactive | inactive | 2.35 µM (active) | 2.35 µM (active) | 2.64 µM (active) | 1.87 µM (active) | inactive | 92% | 
Cc1cn2c(-c3cn[nH]c3)cnc2c(Nc2ccc(C(=O)N3CCNCC3)cc2F)n1 | 19.1% | 12.6% | 5.87% |  | 11.4% | 3.68% | 99.1% | 28.2% | inactive | inactive | 16.6 µM (active) | 18.7 µM (active) | 16.6 µM (active) | 13.2 µM (active) | 20.9 µM (active) | 11.9% | 
Cn1cncc1[C@@](N)(c1ccc(Cl)cc1)c1ccc2c(c1)c(-c1cccc(Cl)c1)cc(=O)n2C | -0.555% | 5.8% | 6.1% |  | 20.3% | 5% | 3.19% | 2.26% | inactive | inactive | 7.43 µM (active) | 4.69 µM (active) | 5.26 µM (active) | 5.9 µM (active) |  | 1.12% | 
Cc1c(NC(=O)OC[C@@H]2COCCN2)cn2ncnc(Nc3ccc4c(cnn4Cc4cccc(F)c4)c3)c12 |  |  |  | 11% | 24.7% | 11.2% | 285% | 13.9% | inactive | inactive | 0.166 µM (active) | 1.05 µM (active) | 1.48 µM (active) | 0.935 µM (active) |  |  | 
COc1cccc2c(NCc3ccccc3)nc(-n3c(N)nc4ccccc43)nc12 |  |  | 5.92% | 5.67% | 11.4% | 3.05% | 3.5% | 2.1% | inactive | inactive | 8.33 µM (active) | 8.33 µM (active) | 8.33 µM (active) | 10.5 µM (active) |  |  | 
C[C@@H]1COC(Nc2ccc3ncnc(Nc4ccc(OCc5nccs5)c(Cl)c4)c3c2)=N1 |  |  | 6% | 11.5% | 27.7% | 8.37% | 127% | 13% | inactive | inactive | 2.64 µM (active) | 3.72 µM (active) | 20.9 µM (active) | 10.5 µM (active) |  |  | 
OCc1ccc(-c2ccc(-c3ccc(CO)s3)o2)s1 |  |  |  | 79.5% | 47.9% | 64.5% | 1.11% | 1.47% | 26.4 µM (active) | inactive | 0.0526 µM (active) | 26.4 µM (active) | 0.0074 µM (active) | 18.7 µM (active) |  |  | 
O=C(C=Cc1cccnc1)NCCCCC1CCN(C(=O)c2ccccc2)CC1 | 81.9% | 85.9% | 50.2% | 93.7% | 51% | 42% | 48% | 4.19% | inactive | inactive |  | 0.0042 µM (active) | 0.0074 µM (active) | 0.0042 µM (active) | inactive | 46.3% | inactive
Cc1cnc(-c2cnc(NCCNc3ccc(C#N)cn3)nc2-c2ccc(Cl)cc2Cl)[nH]1 | 89% | 90.2% |  | 76.5% | 40.9% | 27.2% | 229% | 38.3% | inactive | inactive |  | 11.8 µM (active) | 16.6 µM (active) | 11.8 µM (active) | inactive | 53.7% | inactive
Cc1cc(Nc2cc(NC(=O)c3c(Cl)cccc3Cl)ccn2)nc(N)n1 | 0.674% | 6.07% | 5.6% | 6.82% | 10.1% | 8.82% | 12.1% | 8.08% | inactive | inactive |  | 0.148 µM (active) | 0.187 µM (active) | 0.264 µM (active) |  | -0.262% | 20.9 µM (active)
CC1(C)CC(=O)c2c(C(F)(F)F)nn(-c3ccc(C(N)=O)c(NC4CCC(OC(=O)CN)CC4)c3)c2C1 (stereo not given) |  |  | 7.32% | 8.43% | 11.6% | 4.41% | 1.95% | 13.9% | inactive | inactive | 0.166 µM (active) | 0.166 µM (active) | 0.209 µM (active) | 0.132 µM (active) |  |  | 
Clc1cccc(-c2nnnn2Cc2cccnc2)c1Cl |  |  | 72.2% | 95.6% | 84.8% | 86.1% | 164% | 95.3% | inactive | inactive | inactive | inactive | inactive | inactive |  |  | 
